Screens (PubChem)
EBI2 block – blocks human EBI2 receptor beta-arrestin signaling | inhibition, % at 5 µM | P32249 | AID 651636 | hit rate 0.81% among 360,000 | EBI2 beta-arrestin recruitment, luminescence, 7a,25-OHC stimulated; in the data active = inhibition above about 38%;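 also: enzyme fragment complementation signal reports receptor beta-arrestin coupling in cells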
AHR act – activates the human aryl hydrocarbon receptor | P35869 | AHR-responsive luciferase reporter cells, luminescence | activation, % at 5 µM | hit rate 2.5% among 320,000 | AID 2796; in the data active = activation above about 47%
SENP8 block-1 – inhibitors of human SENP8 protease; hit rate 0.64% among 360,000; recombinant SENP8, Nedd8 substrate fluorescence; inhibition, % at 20 µM; Q96LD8; in the data active = inhibition mostly above about 40%, no sharp cut-off; inactive = mostly below about 27%
Target sequence (Q96LD8 whole entry, looked up): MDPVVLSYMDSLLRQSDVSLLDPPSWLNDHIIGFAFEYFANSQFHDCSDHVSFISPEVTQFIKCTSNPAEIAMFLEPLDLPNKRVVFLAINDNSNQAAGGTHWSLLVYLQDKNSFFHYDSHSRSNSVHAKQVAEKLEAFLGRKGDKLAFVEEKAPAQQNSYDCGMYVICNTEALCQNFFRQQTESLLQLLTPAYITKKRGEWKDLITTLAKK
SENP8 block-2 – blocks the human protease SENP8; inhibition, % at 10 µM; AID 2540; Q96LD8; hit rate 1.2% among 330,000; purified SENP8, Z-RLRGG-aminoluciferin cleavage, luminescence; in the data active = inhibition above about 50%
SENP7 block – SENP7 protease inhibition | inhibition, % at 5 µM | recombinant SENP7, Z-RLRGG-aminoluciferin luminescence, 40 min | hit rate 1.5% among 330,000 | Q9BQF6 | AID 434973;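 active = inhibition above about 50% at the single test dose, limit read from the data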
SENP6 inh – SENP6 protease inhibition | Q9GZR1 | Recombinant SENP6 catalytic domain, aminoluciferin luminescence | inhibition, % at 10 µM | hit rate 1.8% among 330,000;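 active = inhibition above about 50% at the single tested dose, limit read from the data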
EBI2 conf – EBI2 (human) antagonism, single concentration confirmation; shares compounds with EBI2 block; EBI2 beta-arrestin luminescence, 7a,25-OHC antagonism; inhibition, % at 5 µM; hit rate 29% among 2,400; AID 651997;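 active = inhibition of at least 50%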
EBI2 ag – activates EBI2, counter-screen for EBI2 antagonists; shares compounds with EBI2 block; activation, % at 5 µM; 2,400 tested, under 10 active; EBI2-expressing cells, agonist mode, luminescence, 60 min; 0% vehicle, 100% 7α,25-dihydroxycholesterol control;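 active = activation of at least 50%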
bGal cs – counter-screen for EBI2 antagonists: E. coli beta-galactosidase inhibition | purified beta-galactosidase, luminescent Galacton Star, 15 min | shares compounds with EBI2 block | inhibition, % at 5 µM | hit rate 1% among 2,400;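 active = replicate-average signal at least 3 plate SD below neutral wells, shown as high inhibition, flagging enzyme-inhibiting false positives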;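 also: higher means stronger loss of beta-gal luminescence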
Numbers stand for hits; i = inactive; nt = not tested or not shown. Rows were chosen to be rich in hits. Some 5% of all compounds tested hit in one or more screens of this group.

SMILES	EBI2 block	AHR act	SENP8 block-1	SENP8 block-2	SENP7 block	SENP6 inh	EBI2 conf	EBI2 ag	bGal cs
O=S(=O)(NCc1ccc(F)cc1)c1ccc(-n2cccn2)cc1	i	i	i	i	i	i	nt	nt	nt
COc1ccccc1-c1cc(C(=O)N2CCN(S(=O)(=O)c3ccc(C)cc3)CC2)[nH]n1	62	i	i	i	i	i	i	i	i
CCOC(=O)c1ccc(N=c2sc(C(=O)OC)cc(=O)n2-c2ccc(C(=O)OCC)cc2)cc1	79	i	i	i	i	i	74	i	i
O=C(CN1CCN(C(=O)C2CCCO2)CC1)Nc1ccc(Cl)c(Cl)c1 (stereo unspecified)	i	i	i	i	i	i	nt	nt	nt
COC(=O)[C@@]1(Cc2ccc(OC)cc2)[C@@H]2C(=CC(=O)[C@H]2CC(=O)C(=O)N2CCCC2)CN1C(=O)c1ccccc1	47	i	i	i	i	i	61	i	i
Clc1cccc(Nc2nc(-c3cccnc3)cs2)c1	48	55	i	i	i	i	53	i	i
CCOc1cc(N2CCOCC2)c(OCC)cc1NC(=O)COC(=O)c1cccc2ccccc12	55	i	i	i	i	i	i	i	i
CCNC(=S)/N=C(/Nc1ccc(OC)cc1)Nc1nc(C)cc(C)n1	i	i	i	i	i	i	nt	nt	nt
FCCCOc1ccc(/C=N/OCc2ccc(Cl)cc2)cc1	60	i	i	i	i	i	i	i	i
Cc1ccc(CN2CC(C(=O)Nc3ccc(S(=O)(=O)N4CCCCC4)cc3)CC2=O)cc1 (stereo unspecified)	50	i	i	i	i	i	i	i	i
O=C(c1ccc2ncsc2c1)N1CCN(c2cccc(C(F)(F)F)c2)CC1	54	nt	i	i	i	i	i	i	i
O=C(CCc1ccccc1)NC(c1cccs1)c1cc(Cl)c2cccnc2c1O (stereo unspecified)	i	nt	i	nt	nt	nt	nt	nt	nt
Cn1c(C(C#N)C(=O)Cc2cccc3ccccc23)nc2ccccc21 (stereo unspecified)	i	i	i	i	i	i	nt	nt	nt
O=C(NCCN1CCN(C(=O)c2ccc(Br)cc2)CC1)c1ccc(Br)cc1	44	i	i	i	i	i	i	i	i
O=c1c2cccc(Cl)c2nc2n1Cc1ccccc1-2	i	i	i	i	i	i	nt	nt	nt
O=C(COc1ccc(Br)cc1)N/N=C1/SCC(=O)N1Cc1ccccc1	49	i	i	i	i	i	i	i	i
Cc1ccccc1S(=O)(=O)Cc1ccc(C(=O)N2CCN(c3ncccn3)CC2)o1	i	i	i	i	i	i	nt	nt	nt
O=C(N/N=C(\c1ccccc1)c1ccccn1)c1cccc([N+](=O)[O-])c1	66	i	i	i	i	i	i	i	i
O=C(N/N=C/c1ccc2c(c1)OCO2)c1ccc2c(c1)OCCO2	i	i	i	i	i	i	nt	nt	nt
CCc1ccc(NC(=O)Cn2c(=O)c3cccn3c3ccccc32)cc1	i	i	i	i	i	i	nt	nt	nt
COC(=O)c1cc(=O)n(Cc2ccc(OC)c(OC)c2)c(=Nc2ccc(F)cc2)s1	70	i	i	i	i	i	50	i	i
O=C1CC2(CCN(C(=O)COc3ccc(Cl)cc3)CC2)Oc2ccccc21	87	i	i	i	i	i	64	i	i
Cc1cc2cc(CNC(=O)c3ccc(S(=O)(=O)N4CCCCC4)cc3)ccc2[nH]1	47	i	i	i	i	i	i	i	i
O=C(CSc1ccc(F)cc1)N1CCC(c2nc3ccccc3s2)CC1	46	i	i	i	i	i	i	i	i
COc1ccc(-n2cc(-c3ccc(Cl)cc3)[nH]c2=S)cc1	91	i	i	i	i	i	72	i	i
CC1=C(C(=O)N2CCOCC2)C(c2ccccc2F)NC(=O)N1 (stereo unspecified)	i	i	i	i	i	i	nt	nt	nt
COc1ccc(NC(=O)CN(C)C(=O)c2ccc3c(c2)CC(c2ccccc2)OC3=O)cc1 (stereo unspecified)	49	nt	i	nt	nt	nt	i	i	i
N#Cc1ccc(COC(=O)c2cnc3ccccc3n2)cc1	i	i	i	i	i	i	nt	nt	nt
